Compound activity from PubChem BioAssay.
Sampled rows, rich in hits. Any-hit rate of the full collection: about 19%.
SARS PLP yeast – SARS-CoV PLP inhibition in yeast | AID 485353 | S. cerevisiae expressing SARS-CoV PLpro, growth rescue | 330,000 tested, 0.19% active | Potency, µM (top dose mostly 32.9 µM), inactives show top-dose activity, positive = growth rescue, hits mostly activators; calls by dose curve; further: potency means the concentration at half of the fitted maximal effect; 0% is about no effect; nearly all actives have a fitted effect of over 55% in size
AMA1-RON2 inh – AMA1-RON2 (P. falciparum) interaction inhibition; 360,000 tested, 0.2% active; AID 720542; AlphaScreen AMA1-biotinylated RON2 peptide binding; Potency, µM (highest dose often 58.2 µM), without a hit: top-dose activity change, negative = inhibition, actives largely listed as inhibitors;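 further: potency means the concentration at half of the fitted maximal effect; 0% = vehicle wells and -100% = peptide control; nearly all actives have a fitted effect of over 45% in size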
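AMA1 (3D7) with his tag at 25 nM final met compounds first, then biotinylated RON2 peptide at 25 nM; detection used donor plus acceptor beads, 10 µg/mL apiece, read by AlphaScreen after 30 min at room temperature.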
Pf growth 96h – P. falciparum growth inhibition at 96 hour, primary screen for plastid delayed-death inhibitors | AID 504834 | 320,000 tested, 6.9% active | P. falciparum luciferase reporter growth, 96 h | Potency, µM (top dose mostly 28.7 µM), inactives show at the top dose activity change, negative = inhibition, actives largely listed as inhibitors; further: potency means the concentration at half of the fitted maximal effect; on the % scale 0 is the no-effect control and ±100 the full control effect
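P. falciparum expressing integrated firefly luciferase grown in erythrocytes (2% hematocrit, 0.05% parasitemia final) with compounds for 96 hours at 37 C, 5% CO2. Growth inhibition read as loss of luminescence after adding luciferase detection reagent.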
Cycloheximide cs – counter-screen hit for Shiga toxin inhibitors, cycloheximide; cell reporter, cycloheximide protein synthesis inhibition counterscreen; max response, %; 300,000 tested, 12% active; in the data active means max response mostly above about 13%, no sharp cut-off; inactive means mostly below about 14%; further: read at 38.3 µM for the half of the compounds with a filed dose; 0% is about no effect
Shiga toxin inh – Shiga toxin inhibition; 290,000 tested, 9.2% active; inhibition, % at 38.7 µM; AID 2315; Vero cells, Shiga toxin protein synthesis inhibition reporter; in the data active means inhibition mostly above about 28%, no sharp cut-off; inactive means mostly below about 43%; further: 0% is about no effect
Pf growth 48h – inhibits P. falciparum growth in the first generation, 48 h. AID 504832. P. falciparum luciferase growth in erythrocytes, 48 h. Potency, µM (highest dose often 28.7 µM), for the others: at the top dose activity change, negative = inhibition, hits mostly inhibitors. 310,000 tested, 5.9% active; further: potency means the concentration at half of the fitted maximal effect; on the % scale 0 is the no-effect control and ±100 the full control effect
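Firefly luciferase activity from engineered P. falciparum reports growth; inhibitors lower the luminescent signal. Cultures contained 2% hematocrit erythrocytes at 0.1% final parasitemia.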
The depositor's hits bear a star; ? = inconclusive; nt = no result shown; + = active, no number; [ ] = remark or other dose. Unless noted, the call rests on the fitted dose curve; in most records, active means well fitted curve in the direction sought with a large enough effect; inconclusive means small, poorly fitted or top-dose-only effect, or another doubt; inactive means no such curve, though single readings can be large; an effect the other way counts as inactive or inconclusive.

SMILES | SARS PLP yeast | AMA1-RON2 inh | Pf growth 96h | Cycloheximide cs | Shiga toxin inh | Pf growth 48h
O=C(C(=O)N1CC=C(c2ccccc2)CC1)c1c[nH]c2ccccc12 | -57% | -9%[2.32 µM] | 45% | -1 | -14 | 10%
CCCCCOC(=O)NC1CCS(=O)(=O)C1 (configuration not stated) | 3% | 3% | -13% | 14 | 8 | 20%
Cc1cc2nc(CCN(Cc3cccnc3)C(=S)Nc3ccccc3)[nH]c2cc1C | -5% | 0% | 7.4µM* | 5 | 5 | 12µM*
COc1ccccc1C(=O)NCCC(=O)NNC(=O)c1ccccc1O | 1% | 17% | 7% | nt | nt | -2%
COc1ccc(Cl)cc1NC(=O)CN(C)CC(=O)Nc1ccccc1-c1ccccc1 | -6% | 50% | 12µM* | -4 | 12 | ?
Cc1ccccc1-c1cc2nc(NCc3ccc4occc4c3)n(C)c(=O)c2s1 | nt | 2% | nt | nt | nt | nt
COc1ccc(NCc2nnc(-c3ccccc3)o2)cc1 | 0% | -7% | ? | 20* | 28* | 6%
CCN(CC)CCN1C(=O)C(=O)/C(=C(/O)c2c(C)[nH]c(C(=O)OC)c2C)C1c1ccccc1OC (configuration not stated) | 3% | 1% | ? | -3 | -2 | 13%
CCN(CC)S(=O)(=O)c1ccc(N2CCOCC2)c(NC(=O)COc2ccc(Cl)cc2)c1 | -4% | -1% | ? | -7 | -1 | ?
CNC(=S)N/N=C/c1ccc(N(C)C)cc1 | 1% | 37% | -87% | 54* | 77* | 40%
CCOC(=O)C1(CCc2ccccc2)CCN(C(=O)CCc2cnn(C)c2)CC1 | -1% | -5% | ? | -1 | 16 | -13%
O=C(COC(=O)c1ccccc1)NC(=O)NC1CCCC1 | 2% | 26% | 36% | nt | nt | -12%
CN(c1ccccc1)S(=O)(=O)c1cccc(NC(=O)c2cc(=O)c3ccccc3o2)c1 | -1% | -21% | 10µM* | 1 | 15 | ?
COC(=O)CCN1CCc2cc(N=Nc3ccc([N+](=O)[O-])cc3)ccc21 | 2% | ? | 145% | 39* | 88 | 217%
O=S(=O)(NCCC1=CCCCC1)c1cccc2nsnc12 | 5% | -8% | 57% | 3 | -21 | 3.7µM*
CCOc1ccccc1CNC(=O)c1ccc(NC(=O)C2=C(C)OCCS2)cc1 | -4% | -16% | 6.6µM* | -7 | -7 | ?
Cc1ccccc1C1c2[nH]c3ccccc3c2C[C@H]2C(=O)N(C3CC3)CC(=O)N12 (some centres not stated) | 0% | 8% | 3.7µM* | -4 | 2 | 12µM*
O=C(NCc1ccco1)C(c1cccs1)N(Cc1ccccc1)C(=O)Cn1nnc2ccccc21 (configuration not stated) | -9% | 1% | ? | 30* | 49* | ?
C=CCOn1c(=O)c(-c2ccc(OC)cc2)[n+]([O-])c2ccccc21 | 0% | -3% | 18% | 14* | 52 | -7%
CCc1cccc2c(C(=O)COC(=O)c3nn(C)c(=O)c4ccccc34)c[nH]c12 | 12% | -18% | -7% | 3 | 1 | nt
CC(C)CC(=O)Nc1ccc(N2CCN(S(C)(=O)=O)CC2)cc1 | 1% | 16% | -3% | -3 | 26 | 3%
Cc1c(C(=O)NCc2ccccc2)oc2ccc(S(=O)(=O)N3CCCC3)cc12 | 4% | 2% | ? | 1 | 4 | nt
CCN1C(=O)/C(=C\N(C(C)=O)c2ccccc2)OC1=S | -58% | 0% | 12µM* | 32* | 31* | 32%
COc1ccc(-c2c(C#N)c(SCC(=O)c3cc4ccccc4oc3=O)nc(C)c2C(=O)Nc2ccccc2)cc1 | -10% | 58% | 12µM* | -1 | -3 | ?
COc1c(Cl)cc(Cl)cc1C(=O)Nc1ccc(CN2CCOCC2)cc1 | -4% | -2% | 57% | 3 | -1 | 21%
SMILES | SARS PLP yeast | AMA1-RON2 inh | Pf growth 96h | Cycloheximide cs | Shiga toxin inh | Pf growth 48h
Cc1ccc(C(=O)Nc2ccccc2Cl)cc1 | 2% | 21% | -11% | 37* | nt | 205%
COc1ccc(NC(=O)c2cccs2)cc1O | -5% | 1% | 140% | 58* | 70* | 174%
C=CCN(C(=O)CCC(=O)O)C1CC(=O)N(c2ccc(OCCC)cc2)C1=O (configuration not stated) | -2% | 1% | -35% | -1 | 8 | 15%
Cc1ccccc1OCC(=O)N1CCc2ccccc2C1 | -2% | -1% | 11% | 15 | 19 | 14%
CCOC(=O)C1CCN(C(=O)c2cc3c(ccc4ccccc43)o2)CC1 | 10% | -7% | 10% | 59* | 121* | 216%
O=[N+]([O-])c1ccccc1/C=C/C=N/Nc1nc(N2CCCCC2)nc(N2CCCCC2)n1 | 0% | -2% | ? | -3 | 20 | -14%
